# HT1080 IDH1KD tx = qHTS for induction of synthetic lethality in tumor cells producing 2HG: qHTS for the HT-1080-IDH1KD cell line; HT-1080 IDH1 knockdown viability, ATP luminescence, 48 h; actives 2% (n = 360,000); AID 686971, 2013; Potency, µM (titrated, usually from 46.1 µM), inactives show at the highest dose activity, negative = toxicity, hits mostly cytotoxic;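 further: 0% = DMSO wells and -100% = cell-free medium wells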
#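 HT-1080-IDH1KD cells (IDH1 knocked down), 750/well in RPMI with 5% FBS, treated with compound 48 h at 37 degrees C. Viability by CellTiter-Glo luminescence, normalised to DMSO and no-cell wells; concentration-response curves classed.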
# KB-V1 MDR tox = qHTS assay for MDR1-selective chemotherapeutics: Primary screen using the drug-selected MDR subline cells KB-V1; AID 1347076, 2019; actives 3.4% (n = 400,000); KB-V1 MDR cells viability, CellTiter-Glo, 72 h; Potency, µM (highest dose often 46.1 µM), hits mostly cytotoxic; further: nearly all actives have a fitted effect of over 60% in size
#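 Cytotoxicity toward P-gp-expressing KB-V1 cells was determined as loss of CellTiter-Glo luminescence after 72 h at 37 degrees C. Compounds were tested in quantitative HTS format across a concentration range, with curves fitted to normalized data.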
# DT40 TDP1 CPT = qHTS for Inhibitors of human tyrosyl-DNA phosphodiesterase 1 (TDP1): qHTS in cells in presence of CPT; chicken DT40 Tdp1-/-;hTDP1 cells + 20 nM CPT, ATP luminescence, 48 h; Potency, µM (top dose mostly 46.2 µM), for the others: at the top dose activity change, negative = growth inhibition, hits mostly inhibitors; actives 12% (n = 420,000); further: nearly all actives have a fitted effect of over 55% in size
#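 Cell growth measured by CellTiter-Glo luminescence after a minimum 48 h, 37 C compound exposure with 20 nM CPT in Tdp1-knockout DT40 cells stably expressing hTDP1, seeded 400/well; qHTS titration format.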
# TDP1 cell noCPT = qHTS for Inhibitors of human tyrosyl-DNA phosphodiesterase 1 (TDP1): qHTS in cells in absence of CPT | DT40 Tdp1-/- hTDP1 cells, no CPT, ATP luminescence, 48 h | Potency, µM (doses to about 46.2 µM), for inactives: at the top dose activity change, negative = growth inhibition, hits mostly inhibitors | actives 15% (n = 420,000) | AID 686978, 2013; further: nearly all actives have a fitted effect of over 55% in size
#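 Growth kinetics read by CellTiter-Glo luminescence after ≥48 hr at 37 °C. Cells: DT40 Tdp1-/- stably carrying human TDP1, 400 per well, compound exposure in the absence of CPT (DMSO vehicle).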
# KB-3-1 cytotox = qHTS assay for MDR1-selective chemotherapeutics: Primary screen using the parental adenocarcinoma cell KB-3-1 | KB-3-1 viability, CellTiter-Glo ATP luminescence, 72 h | Potency, µM (series often up to 46.1 µM), most hits filed as cytotoxic | actives 1.4% (n = 400,000) | AID 1347075, 2019; further: nearly all actives have a fitted effect of over 60% in size
#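 Parental KB-3-1 viability, qHTS format: 72 h compound exposure, 37 °C; CellTiter-Glo; media-only wells and DMSO plates as controls; concentration-effect fits on corrected data.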
# HT1080-NT tox = qHTS for induction of synthetic lethality in tumor cells producing 2HG: qHTS for the HT-1080-NT fibrosarcoma cell line. actives 1.6% (n = 360,000). HT-1080-NT fibrosarcoma viability, CellTiter-Glo ATP luminescence, 48 h. Potency, µM (top dose mostly 46.1 µM), for the others: at the highest dose activity, negative = less viability, actives largely listed as cytotoxic;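 further: NT is the 2HG producing partner of a matched IDH1 knockdown line; 0% = DMSO-treated cells and -100% = media-only wells without cells; nearly all actives have a fitted effect of over 55% in size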
#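 Toxicity toward the 2HG-producing NT line was scored as %Activity, normalised to DMSO and no-cell wells, from CellTiter-Glo luminescence after 48 hours' treatment.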
# An asterisk follows results filed as active; i = inactive; ? = inconclusive; / = not tested or not shown; ! = a repeat was not active; [ ] = another dose, or the depositor's remark. Most compounds without a hit are left out; they make up all but 19% or so of the library. The call rests on the fitted dose curve; in most records, active means well fitted curve in the direction sought with a large enough effect; inconclusive means small, poorly fitted or top-dose-only effect, or another doubt; inactive means no such curve, though single readings can be large; an effect the other way counts as inactive or inconclusive. Unless noted, on the % scale 0 is the no-effect control and ±100 the full control effect; potency means the concentration at half of the fitted maximal effect.
SMILES,HT1080 IDH1KD tx,KB-V1 MDR tox,DT40 TDP1 CPT,TDP1 cell noCPT,KB-3-1 cytotox,HT1080-NT tox
Cc1ccccc1Cn1c(C)c(CNCc2ccccc2)c(C(=O)O)c1C,/,i,-1.0%,-28.3%,i,/
OC[C@@H]1CN(Cc2ccc(F)cc2)C[C@H](n2cnc3c(N4CCN(c5ccccc5)CC4)ncnc32)O1,?,?,18.4µM*,10.3µM*,?,?
O=C(c1cc(-c2ccccc2Cl)nc2ccccc12)N1CCC1,3.6%,?,-28.1%,?,i,1.0%
O=C(/C=C/c1ccc([N+](=O)[O-])cc1)NCc1ccccn1,-2.8%,i,?,-5.7%,i,-5.5%
Cc1ccc(NC(=S)NCC2CCN(C(C)c3ccccc3)C2)cc1C (stereo unspecified),0.6%,i,23.1µM*,16.4µM*,i,1.8%
CCN(Cc1nc2ccccc2c(=O)[nH]1)Cc1nc2cc(OC)c(OC)cc2c(=O)[nH]1,2.0%,i,-6.6%,?,i,-2.1%
CCC(Oc1ccccc1)C(=O)Nc1ccc(O)c(-c2nc3cc(C)ccc3o2)c1 (stereo unspecified),/,/,-27.8%,?,/,/
COc1ccc(S(=O)(=O)NCC(c2ccco2)N2CCc3ccccc32)cc1 (stereo unspecified),-11.3%,i,?,14.6µM*,i,-11.7%
COCCNC(=O)C1(C)CCN(C(=O)c2nc(C)oc2C)C1 (stereo unspecified),1.4%,i,1.9%,18.9%,i,12.1%
COc1ccc(/C(O)=C/C(=O)C(=O)Nc2c(C)n(C)n(-c3ccccc3)c2=O)cc1,0.0%,16.4µM*,-0.1%,-10.9%,i,-24.0%
COc1ccc(-c2nc3ccc(C)cn3c2Cc2cccc(F)c2)cc1OC,?,i,?,20.6µM*,i,?
COc1ccc(C(=O)O/N=C(\N)c2ccccn2)cc1,16.4µM*,i,-17.5%,-19.9%,?,13µM*
COc1ccccc1C(=O)N1CCCC1(C#N)c1ccccc1 (stereo unspecified),1.9%,i,-0.9%,-10.5%,i,-6.3%
O=C(Cc1ccccc1[N+](=O)[O-])NC1CC1,5.0%,i,9.6%,-3.4%,i,3.7%
C[C@@H]1CN([C@H](C)CO)C(=O)CCCn2nncc2CO[C@@H]1CN(C)C(=O)c1cc(-c2ccccc2)on1,-5.0%,i,-25.9%,?,i,-9.5%
NCCc1nc2cccnc2n1-c1ccccc1,/,i,-15.9%,-5.1%,i,/
O=C(NCCO)/C(=C\c1ccc([N+](=O)[O-])o1)NC(=O)c1ccccc1,-3.3%,i,?,29.1µM*,i,-6.0%
CCc1ccc(-n2c(=O)c3c4c(sc3n(CC(=O)NC(C)CC)c2=O)CCCC4)cc1 (stereo unspecified),/,i,0.3%,-18.0%,i,/
S=c1[nH]nc(-c2ccc3ccccc3n2)n1-c1ccccc1,-5.5%,23.1µM*,17.0%,-18.2%,i,-2.9%
O=C(NCc1ccccc1)c1cccc(COc2ccc3c(c2)CCC3)c1,-8.8%,16.4µM*,?,?,i,-3.2%
COc1ccccc1-c1nnc(SC2CCc3ccccc3NC2=O)s1 (stereo unspecified),-14.2%,5.8µM*,?,?,i,3.2%
COCCNC(=S)N/N=C(\C)c1ccc(O)cc1,-12.1%,i,?,?,i,-2.4%
CCC(C)(C)NC(=O)C(c1ccccc1)N(Cc1cccnc1)C(=O)c1csnn1 (stereo unspecified),12.6%,13µM*,-1.7%,-6.9%,i,5.9%
O=C(NC1(O)C(=O)c2ccccc2C1=O)c1c(Cl)cccc1Cl,-2.6%,?,?,25.9µM*,i,-2.2%
O=C1/C(=C/c2ccccn2)SC(=S)N1Nc1ncc(C(F)(F)F)cc1Cl,3.6%,i,8.2µM*,?,i,9.3%
SMILES,HT1080 IDH1KD tx,KB-V1 MDR tox,DT40 TDP1 CPT,TDP1 cell noCPT,KB-3-1 cytotox,HT1080-NT tox
COc1ccc([C@H]2[C@@H]3C=CCC[C@@]3(C)C(=O)N2Cc2ccccc2)cc1Cl,-17.3%,i,?,20.6µM*,i,-21.3%
O=C(Cc1ccc(NS(=O)(=O)c2ccc(F)cc2)cc1)NCc1ccccc1,-3.8%[9.24 µM],?,?,23.1µM*,i,-17.1%
COc1cccc(Cn2cc(-c3cccc(C(F)(F)F)c3)nn2)c1,9.5%,?,?,?,i,21.2%
Cc1nc2ccccc2nc(=O)c1NNc1ccccc1,-11.8%,i,-29.9%,?,i,-4.2%
CCOC(=O)c1cccc(NC(=O)Cn2ncc3c(=O)oc4ccccc4c32)c1,/,i,2.0%,-15.6%,i,/
CCC(c1nnnn1-c1ccc2c(c1)OCCO2)N1CCN(c2ccccn2)CC1 (stereo unspecified),-7.6%,i,-1.1%,-22.3%,i,-1.1%
CN1c2ccccc2-c2nc(SCC(=O)Nc3ccccc3)ncc2S1(=O)=O,/,?,?,18.4µM*,i,/
Clc1ccc(SCc2cn3ccsc3n2)cc1,-0.7%,i,-29.3%,-20.4%,i,4.7%
CCc1ccccc1NC(=O)CN1C(=O)COc2ccc(S(=O)(=O)N3CCCCCC3)cc21,/,/,-14.4%,?,/,/
CCOC(=O)N1CCN(S(=O)(=O)c2ccc(C(=O)Nc3nc4ccc(F)cc4s3)cc2)CC1,3.0%,?,8.2µM*,6.51µM*,?,1.6%
COc1ccc([C@@H](C)NC(=O)CCc2nnc(-c3cc(C)on3)o2)cc1,3.4%,?,-13.5%,?,i,4.7%
COc1ccc(C(=O)Cn2c(Cl)nc3c2c(=O)n(C)c(=O)n3C)cc1,-13.1%,?,?,20.6µM*,i,-18.4%
CCOC(=O)CSc1nc2ccc(NC(=O)c3ccccc3F)cc2s1,/,i,-20.6%,-8.7%,i,/
COc1ccc(CCNC(=O)CN2C(=O)COc3ccc(S(=O)(=O)N4CCCC4)cc32)c(OC)c1,8.7%,i,18.4µM*!,16.4µM*!,i,-1.0%
CCN(CC)CCOC(=O)c1ccc(N)cc1Cl,/,/,-3.1%,-10.6%,/,/
Cc1noc2ncnc(NCc3ccc(Cl)cc3)c12,/,i,13µM*,16.4µM*,i,/
